Values joined by “and” are separate entries in the source; they are usually repeats but may differ in a detail not shown here. Identical values can stand only once. Results filed as inconclusive are left out. A call without a number means that no potency is given here. Where a structure was tested more than once in an assay, its records may differ in their call. Active and inactive are the calls of the source. Unless noted, calls follow the shape of the dose curve; as a rule, active = well fitted curve in the direction sought with a large enough effect in the repeat runs; inconclusive = weak or mixed curves; inactive = no such curve, though single readings can be large; an effect the other way counts as inactive or inconclusive.
Columns and labels:
[1] = target: Thyrotropin receptor (Homo sapiens) (UniProt P16473); experiment: qHTS assay to identify small molecule agonists of the thyroid stimulating hormone receptor (TSHR) signaling pathway (AID 1224843; calls by dose curve; also: nearly all actives have a fitted effect of over 45% in size); settings: TSHR-HEK293 cells, cAMP HTRF, agonist mode, 30 min; series mostly up to 92.4 µM
Procedure, shortened: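 Screening of the Tox21 10K collection used HEK293 cells engineered with TSHR at 800 cells per well. After a 30-min room-temperature compound exposure, HTRF cAMP reagents were added and fluorescence recorded 1 h later.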

[2] = qHTS assay to identify small molecule agonists of the hypoxia (HIF-1) signaling pathway - cell viability counter screen (AID 1224844; calls by dose curve; also: nearly all actives have a fitted effect of over 50% in size; also: potency is read from the fitted curve at half-maximal effect); settings: HRE-bla ME-180 viability, CellTiter-Glo luminescence, 17 h; series mostly up to 76.8 µM
Procedure, shortened: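 Multiplexed with the HRE beta-lactamase assay, this viability read used CellTiter-Glo luminescence (30 min, RT) on HRE-bla ME-180 cells treated 17 hrs with compounds in 0.5% dialyzed FBS medium.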

[3] = qHTS assay to identify small molecule agonists of the hypoxia (HIF-1) signaling pathway (AID 1224846; active = well fitted activation curve with a large enough effect in the signal ratio in the repeat runs, not every such curve was filed as active; the % refers to the signal ratio); settings: HRE-bla ME-180 cells, beta-lactamase ratio, 17 h; series mostly up to 76.8 µM
Procedure, shortened: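 Hypoxia-pathway activation was scored as increased beta-lactamase from an HRE-controlled reporter in ME-180 cells; plated at 2,000 cells per well with 0.5% dialyzed FBS, they were exposed 17 hrs to compounds and then given CCF4-AM.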

[4] = qHTS assay to identify small molecule agonists of H2AX - cell viability counter screen (AID 1224847; calls by dose curve;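 also: wild-type CHO-K1 cells; top concentration of the series differs between compounds; nearly all actives have a fitted effect of over 30% in size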); settings: CHO-K1 viability, CellTiter-Glo luminescence, 3 h; series mostly up to 154 µM
Procedure, shortened: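 For this counter screen, overnight-attached CHO-K1 cells received test compounds (15 concentrations, 0.76% DMSO final); 3 hr later at 37C, CellTiter-Glo reagent was added and luminescence recorded after 30 min at room temperature.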

[5] = qHTS assay to identify small molecule antagonists of the estrogen related receptor (ERR) signaling pathway from Tox21 library (AID 1224848); settings: ERR reporter cell line, luciferase antagonist mode, 18 h; series mostly up to 92.4 µM; also: nearly all actives have a fitted effect of over 50% in size
Procedure, shortened: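 Antagonist-mode screen of the Tox21 10K library in an NTP-provided ERR reporter cell line; 18 h compound exposure at 37 C, luminescence measured with ONE-Glo.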

[6] = qHTS RealTime-Glo MT Cell Viability Assay in HepG2 cells - 24 hour (AID 1224867); settings: RealTime-Glo luminescence; series mostly up to 76.8 µM; also: nearly all actives have a fitted effect of over 50% in size
Procedure, shortened: (§1)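 Luminescence read-out: viable HepG2 cells reduce a prosubstrate to a NanoLuc substrate, giving a signal proportional to live cell number. Reads taken at 0, 8, 16, 24, 32 and 40 h of compound exposure at 37 C.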

[7] = qHTS RealTime-Glo MT Cell Viability Assay in HEK293 cells - 32 hour (AID 1224868); settings: RealTime-Glo luminescence; series mostly up to 76.8 µM; also: top concentration of the series differs between compounds; nearly all actives have a fitted effect of over 50% in size
Procedure, shortened: (§2)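 Nonlytic real-time viability readout: viable cells convert prosubstrate to NanoLuc substrate, giving luminescence proportional to live cell number. HEK293, 600 cells/well, compound added after 5 h, continuous culture at 37 C.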

[8] = A CellTox Green Cytotoxicity Assay to monitor cytotoxicity in HEK293 cells - 0 hour (AID 1224869); settings: CellTox Green fluorescence; series mostly up to 76.8 µM; also: nearly all actives have a fitted effect of over 50% in size
Procedure, shortened: (§3)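 Seeding of HEK293 cells together with cytotoxicity dye preceded a 5 h incubation at 37 C/5% CO2. Test compounds in DMSO were then added and fluorescence monitored across 40 h.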

[9] = qHTS RealTime-Glo MT Cell Viability Assay in HepG2 cells - 40 hour (AID 1224870); settings: RealTime-Glo luminescence; series mostly up to 76.8 µM; also: nearly all actives have a fitted effect of over 50% in size
Procedure, shortened: (§4)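 Real-time viability: cells seeded at 600 per well together with NanoLuc and cell-permeant prosubstrate, compounds added after 5 h incubation. Luminescence tracked at 0, 8, 16, 24, 32 and 40 h of exposure.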

[10] = A CellTox Green Cytotoxicity Assay to monitor cytotoxicity in HEK293 cells - 40 hour (AID 1224871); settings: CellTox Green fluorescence; series mostly up to 76.8 µM; also: nearly all actives have a fitted effect of over 45% in size; also: potency is read from the fitted curve at half-maximal effect
Procedure, shortened: as §3

[11] = qHTS RealTime-Glo MT Cell Viability Assay in HEK293 cells - 16 hour (AID 1224872); settings: RealTime-Glo luminescence; series mostly up to 76.8 µM
Procedure, shortened: as §2

[12] = qHTS RealTime-Glo MT Cell Viability Assay in HepG2 cells - 8 hour (AID 1224873); settings: RealTime-Glo luminescence; series mostly up to 76.8 µM; also: nearly all actives have a fitted effect of over 55% in size
Procedure, shortened: as §4

[13] = qHTS RealTime-Glo MT Cell Viability Assay in HEK293 cells - 40 hour (AID 1224874); settings: RealTime-Glo luminescence; max response: stronger effect = lower value; also: nearly all actives have a fitted effect of over 50% in size
Procedure, shortened: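 Tox21 screen in HEK293 using RealTime-Glo MT chemistry, with cells and reagent co-dispensed. Luminescence proportional to viable cell number was captured at intervals during 40 h compound exposure at 37 C.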

[14] = A CellTox Green Cytotoxicity Assay to monitor cytotoxicity in HEK293 cells - 24 hour (AID 1224875); settings: CellTox Green fluorescence; series mostly up to 76.8 µM; also: nearly all actives have a fitted effect of over 45% in size
Procedure, shortened: as §3

[15] = A CellTox Green Cytotoxicity Assay to monitor cytotoxicity in HepG2 cells - 16 hour (AID 1224876); settings: CellTox Green fluorescence; series mostly up to 76.8 µM; also: nearly all actives have a fitted effect of over 45% in size
Procedure, shortened: (§5)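 Nonlytic assay: viable cells exclude the dye, so fluorescence scales with cell death. HepG2 at 600 cells/well, compounds added after 5 h, signal read across 40 h.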

[16] = qHTS RealTime-Glo MT Cell Viability Assay in HepG2 cells - 32 hour (AID 1224877); settings: RealTime-Glo luminescence; series mostly up to 76.8 µM; also: nearly all actives have a fitted effect of over 55% in size
Procedure, shortened: as §1

[17] = A CellTox Green Cytotoxicity Assay to monitor cytotoxicity in HepG2 cells - 24 hour (AID 1224878); settings: CellTox Green fluorescence; series mostly up to 76.8 µM; also: nearly all actives have a fitted effect of over 45% in size
Procedure, shortened: as §5

[18] = A CellTox Green Cytotoxicity Assay to monitor cytotoxicity in HepG2 cells - 40 hour (AID 1224879); settings: CellTox Green fluorescence; series mostly up to 76.8 µM; also: nearly all actives have a fitted effect of over 40% in size
Procedure, shortened: as §5

[19] = qHTS assay to identify small molecule agonists of H2AX (AID 1224845; active = well fitted activation curve with a large enough effect in the signal ratio in the repeat runs, not every such curve was filed as active; the % refers to the signal ratio); settings: CHO-K1 phospho-H2AX Ser139 HTRF, 3 h; series mostly up to 154 µM
Procedure, shortened: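 Phospho-H2AX Ser139 measured by HTRF (ex 320 nm; em 665 and 620 nm) after 24 hr antibody incubation. Compounds, 15 concentrations, 0.76% DMSO, were applied to CHO-K1 cells for 3hr at 37C before lysis.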

[20] = qHTS assay to identify small molecule agonists of the estrogen related receptor (ERR) signaling pathway from Tox21 library (AID 1224849; calls by dose curve; also: nearly all actives have a fitted effect of over 15% in size); settings: ERR reporter cell line, ONE-Glo luciferase, 18 h; at 92.4 µM (top of the series)
Procedure, shortened: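 Six hours post-seeding at 37 C/5% CO2, ERR cells receive DMSO-solubilised compounds; after 18 h at 37 C, ONE-Glo reagent is applied and luminescence recorded.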

Sequence of Thyrotropin receptor (Homo sapiens) (P16473 whole entry, looked up): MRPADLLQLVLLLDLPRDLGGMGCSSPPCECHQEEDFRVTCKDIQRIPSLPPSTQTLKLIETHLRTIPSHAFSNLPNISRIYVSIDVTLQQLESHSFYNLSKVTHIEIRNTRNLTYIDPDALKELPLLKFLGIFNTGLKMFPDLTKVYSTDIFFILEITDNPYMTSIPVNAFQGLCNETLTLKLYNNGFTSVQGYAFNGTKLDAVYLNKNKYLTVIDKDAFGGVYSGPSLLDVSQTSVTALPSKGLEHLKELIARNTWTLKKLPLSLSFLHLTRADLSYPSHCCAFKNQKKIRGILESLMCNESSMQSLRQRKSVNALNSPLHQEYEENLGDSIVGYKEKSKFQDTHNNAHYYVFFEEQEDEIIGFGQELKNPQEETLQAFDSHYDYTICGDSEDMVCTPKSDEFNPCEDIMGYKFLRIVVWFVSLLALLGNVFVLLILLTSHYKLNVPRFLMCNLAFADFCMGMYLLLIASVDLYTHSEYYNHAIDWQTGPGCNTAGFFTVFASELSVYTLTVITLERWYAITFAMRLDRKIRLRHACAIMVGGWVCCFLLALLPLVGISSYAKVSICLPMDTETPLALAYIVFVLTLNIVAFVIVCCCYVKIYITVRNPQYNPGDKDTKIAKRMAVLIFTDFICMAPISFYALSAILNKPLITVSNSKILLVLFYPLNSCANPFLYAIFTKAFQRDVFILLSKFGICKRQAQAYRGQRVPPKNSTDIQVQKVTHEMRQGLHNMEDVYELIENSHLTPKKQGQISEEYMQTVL

SMILES | Potency [1] | Potency [2] | Potency [3] | Potency [4] | Potency [5] | Potency [6] | Potency [7] | Potency [8] | Potency [9] | Potency [10] | Potency [11] | Potency [12] | max response [13] | Potency [14] | Potency [15] | Potency [16] | Potency [17] | Potency [18] | outcome [19] | activity change, positive = activation [20]
COC(=O)CCC(=O)OC | inactive | inactive | inactive | inactive | inactive | inactive | inactive | inactive | inactive | inactive | inactive | inactive | -3.79% (inactive) and 17.6% (inactive) | inactive | inactive | inactive | inactive | inactive | – | –
CC(C)OC=O | inactive | 58.4 µM (active) and inactive | inactive | inactive | inactive | inactive | inactive | inactive | – | inactive | inactive | inactive | 5.62% (inactive) and -7.32% (inactive) | inactive | – | inactive | inactive | inactive | inactive | -9.53% (inactive) and -2.76% (inactive)
CC(=O)C1(C)CC2=C(CCCC2(C)C)CC1C (configuration not stated) | inactive | inactive | inactive | inactive | inactive | inactive | inactive | inactive | inactive | 41.6 µM (active) | inactive | inactive | -4.9% (inactive) and 2.42% (inactive) | – | – | inactive | inactive | inactive | – | 8.11% (inactive) and 5.11% (inactive)
Cc1ncc[nH]1 | inactive | inactive | inactive | inactive | – | inactive | inactive | inactive | – | inactive | inactive | inactive | 3.53% (inactive) and 2.93% (inactive) | inactive | inactive | inactive | inactive | inactive | inactive | –
C=C(C)C(=O)OCCOC(=O)C(=C)C | inactive | inactive | inactive | inactive | inactive | inactive | inactive | inactive | inactive | inactive | inactive | inactive | 7.24% (inactive) and -0.024% (inactive) | inactive | – | inactive | inactive | inactive | – | -0.0914% (inactive) and 4.51% (inactive)
Clc1nc(Cl)c(Cl)c(Cl)c1Cl | inactive | inactive | inactive | inactive | inactive | inactive | inactive | inactive | inactive | 43.9 µM (active) and inactive | inactive | inactive | 1.46% (inactive) and 24.5% (inactive) | inactive | inactive | inactive | inactive | inactive | inactive | 4.58% (inactive) and 5.62% (inactive)
O=C(O)c1ccccc1Nc1cccc(C(F)(F)F)c1 | inactive | inactive | – | inactive | – | inactive | inactive | inactive | – | inactive | inactive | inactive | -19.7% (inactive) and -3.43% (inactive) | inactive | inactive | inactive | inactive | inactive | inactive | –
CN(C)C(=N)N=C(N)N | inactive | inactive | inactive | inactive | – | inactive | inactive | inactive | – | inactive | inactive | inactive | 2.54% (inactive) and 1.8% (inactive) | inactive | – | inactive | inactive | inactive | inactive | –
Cc1cccc(C(=O)O)c1 | inactive | inactive | inactive | inactive | inactive | inactive | inactive | inactive | – | inactive | inactive | inactive | 0.572% (inactive) and -3.52% (inactive) | inactive | – | inactive | inactive | inactive | inactive | 0.909% (inactive) and 9.04% (inactive)
COc1c(Cl)c(Cl)c(Cl)c(Cl)c1Cl | inactive | inactive | inactive | inactive | inactive | inactive | inactive | inactive | inactive | inactive | inactive | inactive | -6.1% (inactive) and 5.51% (inactive) | inactive | – | inactive | inactive | inactive | – | –
Nc1ccc(S(=O)(=O)Nc2cnc3ccccc3n2)cc1 | inactive | inactive | – | inactive | – | inactive | inactive | inactive | inactive | inactive | inactive | inactive | -2.7% (inactive) and 1.7% (inactive) | inactive | inactive | inactive | inactive | inactive | inactive | –

— PubChem BioAssay (Tox21)
